Among all 420,000 compounds or so, about 50,000 (12%) were called active. Roughly 26% stayed inconclusive and do not appear here. For the sample, actives were picked, then their nearest neighbours and some compounds at random. Values without a mark were called inactive. The call rests on the fitted dose curve; in most records, active means well fitted inhibition curve with a large enough effect; inconclusive means small, poorly fitted or top-dose-only effect; inactive means flat fitted curve, though single readings scatter.
test: qHTS for Inhibitors of human tyrosyl-DNA phosphodiesterase 1 (TDP1): qHTS in cells in presence of CPT; conditions: chicken DT40 Tdp1-/-;hTDP1 cells + 20 nM CPT, ATP luminescence, 48 h; series mostly up to 46.2 µM; activity change, negative = growth inhibition: at the top concentration; further: nearly all actives have a fitted effect of over 55% in size
Summary of the method: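 Chicken DT40 Tdp1-/- cells stably complemented with human TDP1 were seeded at 400 cells/well in medium containing 20 nM camptothecin, exposed to pin-transferred compounds, and grown at 37 °C for at least 48 hr. Viability was read as ATP luminescence.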
On the % scale 0 is the no-effect control and ±100 the full control effect; potency means the concentration at half of the fitted maximal effect.

SMILES | activity change, negative = growth inhibition [%] | Potency
O=C(Nc1cccc(Cl)c1)Nc1ccccc1NS(=O)(=O)c1cccs1 | -15.7 | –
O=C(Oc1ccccc1)c1ccc2nccnc2c1 | 3.75 | –
CC(=O)C1C(c2ccc(Cl)cc2)NC(=O)NC1(O)C(F)(F)F (stereo unspecified) | 13.5 | –
OCCn1c(-c2ccccc2)csc1=Nc1ccccc1 | – | 25.9 µM (active)
CCN1C(=O)[C@@H]2[C@@H](c3ccc(-c4cccc(Cl)c4)cc3)N3CCC[C@@]3(C(=O)OC)[C@@H]2C1=O | – | 14.6 µM (active)
CN1CCN(S(=O)(=O)c2cccc(C(=O)Nc3cccc(S(N)(=O)=O)c3)c2)CC1 | -3.98 | –
O=C(c1cc2ccccc2s1)N1CCN(c2ccccn2)CC1 | -10.5 | –
CCOC(=O)C1CCC(CN(Cc2ccc(OC)cc2)S(=O)(=O)c2ccc(F)c(C(=O)Nc3cc(C)ccc3C)c2)CC1 (stereo unspecified) | -12.5 | –
CCOC(=O)c1ccc(-n2c(C)nc3c(cnn3-c3ccccc3C)c2=O)cc1 | -14.8 | –
C/C=C/C(=O)OCC(=O)Nc1ccc(F)cc1Cl | -15.8 | –
Cc1ccc2[nH]c(=O)c(CC=C(Cl)Cl)c(C)c2c1 | -6 | –
CCCCN(CC)CCCNC(=O)c1nn(C)c2c1CSc1ccccc1-2 | – | 25.9 µM (active)
CCc1nc2c(OCc3ccc(Cl)cc3Cl)cccn2c1N(C)C(=O)C(C)C | – | 7.31 µM (active)
O=C(NCc1ccco1)/C(=C/c1cccc([N+](=O)[O-])c1)NC(=O)c1ccco1 | 12.8 | –
Cc1cccc(N2CC(C(=O)Nc3ccccc3N3CCCC3)CC2=O)c1C (stereo unspecified) | 9.32 | –
CCOc1ccc(OCC)c(Nc2nc3ccccc3n3nnnc23)c1 | -8.29 | –
CC1CN(Cc2nc3c(c(=O)n(C)c(=O)n3C)n2Cc2cccc(Cl)c2)CC(C)O1 (stereo unspecified) | -16.9 | –
COc1cc2nc(CN(C)Cc3ccc(F)cc3)[nH]c(=O)c2cc1OC | -27.7 | –
CCc1nnc(NC(=O)c2cc(S(=O)(=O)N3CCN(CC)CC3)ccc2Cl)s1 | 4.17 | –
O=C(NCc1ccncc1)C(=O)NCc1ccco1 | -14.1 | –
CCC(=O)OCc1c(C(F)(F)F)nn(C)c1Oc1cccc(C(F)(F)F)c1 | -24.2 | –
CC(C)(C)c1cc(=O)n2c(nc3ccccc32)[nH]1 | -28.4 | –
Cc1ccc(OCc2cc(C(=O)N(C)CCc3ccccc3)no2)cc1C | -13.4 | –
C[C@H](C(=O)CC(=O)OC(C)(C)C)[C@H](O)c1ccc(C(F)(F)F)cc1 | -20.8 | –
O=C(Nc1ccc(Br)cn1)c1ccc([N+](=O)[O-])o1 | – | 2.06 µM (active)
COc1cc(N)c(Cl)cc1C(=O)OCC(=O)c1ccc2c(c1)NC(=O)CO2 | -24.7 | –

SMILES | activity change, negative = growth inhibition [%] | Potency
O=C(Nc1nnc(SCc2ccc(Cl)cc2Cl)s1)C1COc2ccccc2O1 (stereo unspecified) | -17.7 | –
CCOc1ccccc1CN1CCN(C2CCC2)CC1CCO (stereo unspecified) | 1.66 | –
COc1ccc(S(=O)(=O)N2CCCC(C(=O)N3CCN(C)CC3)C2)cc1C (stereo unspecified) | -23.3 | –
CC12CCC(C(=O)N(NC(=O)c3ccccc3O)C1=O)C2(C)C (stereo unspecified) | – | 20.6 µM (active)
O=S(=O)(NCCCc1ccccc1)c1ccc(Br)cc1 | 0.36 | –
COc1ccc(NS(=O)(=O)c2ccc(C)c(C(=O)NNC(=O)c3csc(N4CCOCC4)n3)c2)cc1 | 2.85 | –
O=C(NCCCN1CCOCC1)c1ccc(N2CCCC2)c([N+](=O)[O-])c1 | 13.4 | –
CN1CCN(C(=O)c2cnn(-c3ccccc3)c2NC(=O)c2ccc([N+](=O)[O-])cc2)CC1 | -6.48 | –
Cc1cc(C)cc(C(=O)NCCN2CCOCC2)c1 | 0.936 | –
CCCCNC(=O)N1CCCC(N(C)CCc2ccc(OC)c(OC)c2)C1 (stereo unspecified) | -8.93 | –
CSCCC(NC(=O)COc1ccccc1)C(=O)OCCOc1ccc(Br)cc1 (stereo unspecified) | -7.17 | –
O=[N+]([O-])c1ccc(N2CCN(c3ccc(F)cc3)CC2)cn1 | -1.17 | –
COc1ccc(-c2c3c(=O)n(C)c(=O)n(C)c3cn2NC(C)=O)cc1 | -0.679 | –
COc1ccc(S(=O)(=O)N2CCN(C)CC2)c(C)c1 | 3.87 | –
Cc1c(NC(=O)C(C)OC(=O)c2c3c(nc4ccccc24)CCC(C)C3)c(=O)n(-c2ccccc2)n1C (stereo unspecified) | – | 13 µM (active)
CN(c1ccccc1)S(=O)(=O)c1ccc(C(=O)N2CCN(c3ccccc3Cl)CC2)cc1 | – | 23.1 µM (active)
COc1ccccc1OCCC(=O)OCC(=O)NCc1ccccc1 | -3.12 | –
O=C(Nc1ccccc1Cl)N1CCN(c2ccc3nncn3n2)CC1 | 3.27 | –
Cc1cccnc1C(NC(=O)C1CCN(Cc2ccc(Cl)c(Cl)c2)CC1)c1ccc(Cl)cc1 (stereo unspecified) | – | 3.26 µM (active)
COc1ccc(S(=O)(=O)Nc2ccc3cn[nH]c3c2)cc1[N+](=O)[O-] | -29 | –
Cc1ccc(CNC(=O)c2ccc(CS(=O)Cc3cccc(Cl)c3)o2)cc1 (stereo unspecified) | -23.5 | –
C[C@H](CO)N1C[C@H](C)[C@@H](CN(C)C(=O)c2cccc(F)c2)Oc2cc(-c3cncnc3)ccc2S1(=O)=O | -23.7 | –
O=C1/C(=C\c2ccsc2)NC(=S)N1c1ccccc1 | -5.02 | –
CCc1cccc(-n2nnc(-c3nsc(NC(=O)c4ccc(C)cc4)n3)c2C)c1 | – | 9.2 µM (active)
CC(=O)c1cc(C#N)c(N2CCCCC2)nc1C | -24.1 | –
